Measured values reported in PubChem BioAssay (NCATS).
Values joined by “and” are separate entries in the source; they are usually repeats but may differ in a detail not shown here. Identical values can stand only once. Records with an inconclusive call do not appear. Active and inactive are the calls of the source. Unless noted, calls come from the whole dose curve.

Experiments:
[1] = biological target: Bile acid receptor (Homo sapiens) (UniProt Q96RI1); test: qHTS assay for small molecule antagonists of farnesoid X receptor signaling (AID 588526); note: % is set by controls: 0 for no effect and ±100 for the full control effect
How it was run: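 Beta-lactamase reporter antagonist mode: HEK293T FXR-UAS-bla cells, titrated compound, CDCA stimulation, 16 h 37 C, CCF4 dye 2 h RT. Data normalized to CDCA 50 uM and DMSO; Hill-fit IC50.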

[2] = biological target: Glucocorticoid receptor (Homo sapiens) (UniProt P04150); test: qHTS assay for small molecule agonists of glucocorticoid receptor signaling (AID 588532; active = well fitted curve in the direction sought with a large enough effect in the signal ratio, with a control signal flat; the % refers to the signal ratio;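 note: 100% = dexamethasone at 0.1 µM and 0% = DMSO only wells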); details: HeLa MMTV-bla, beta-lactamase ratio, agonist, 18 h; stronger effect = higher value; percent of dexamethasone control, DMSO zero
How it was run: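 Quantitative HTS using CellSensor MMTV-bla HeLa cells in charcoal/dextran-treated serum; compounds tested up to 92 uM. After 18 h at 37 C, CCF4 dye reported reporter induction.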

[3] = biological target: Glucocorticoid receptor (Homo sapiens) (UniProt P04150); test: qHTS assay for small molecule antagonists of glucocorticoid receptor signaling (AID 588533; active = well fitted inhibition curve with a large enough effect in the signal ratio, with a control signal flat, not every such curve was filed as active; the % refers to the signal ratio;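 note: cells stimulated with 2 nM dexamethasone as agonist; % is set by controls: 0 for no effect and ±100 for the full control effect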)
How it was run: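 Antagonist-mode qHTS: compound titrations added to GRE-bla HeLa cells, then dexamethasone 2 nM final; 18 h, 37 C. CCF4 FRET fluorescence normalized to dexamethasone and DMSO; IC50 from Hill fit.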

[4] = qHTS assay for small molecule antagonists of peroxisome proliferator-activated receptor delta signaling (AID 588535; active = well fitted inhibition curve with a large enough effect in the signal ratio, with a control signal flat, not every such curve was filed as active; the % refers to the signal ratio;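 for max response: cells co-treated with a PPAR-delta agonist as stimulator during compound exposure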); details: HEK293T PPARd-UAS-bla, beta-lactamase FRET ratio, 18 h; 460 nm channel
How it was run: (§1)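 Titrations were run on PPAR-delta-UAS-bla HEK293T cells in charcoal/dextran-stripped serum, incubated 18 h at 37 C. CCF4 fluorescence (460/530 nm) after 2 h RT; Hill equation yields IC50 and maximal response.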

[5] = biological target: Peroxisome proliferator-activated receptor delta (Homo sapiens) (UniProt Q03181); test: as above
How it was run: as §1

[6] = biological target: Peroxisome proliferator-activated receptor gamma (Homo sapiens) (UniProt P37231); test: qHTS assay for small molecule agonists of peroxisome proliferator-activated receptor gamma signaling (AID 588536; active = well fitted curve in the direction sought with a large enough effect in the signal ratio, with a control signal flat, not every such curve was filed as active; the % refers to the signal ratio;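 note: 0% = DMSO basal wells and 100% = rosiglitazone at 2 µM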)
How it was run: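 This is an agonist-mode beta-lactamase reporter assay in HEK293 PPAR-gamma-UAS-bla cells with 1% charcoal/dextran FBS. Compound titrations ran 16 h at 37 C before CCF4 detection. EC50 and efficacy are Hill fits scaled to 2 uM rosiglitazone (100%) and DMSO basal.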

[7] = biological target: Peroxisome proliferator-activated receptor gamma (Homo sapiens) (UniProt P37231); test: qHTS assay for small molecule antagonists of peroxisome proliferator-activated receptor gamma signaling (AID 588537; active = well fitted inhibition curve with a large enough effect in the signal ratio, with a control signal flat, not every such curve was filed as active; the % refers to the signal ratio;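 note: reporter cells co-stimulated with 50 nM rosiglitazone agonist during compound treatment; % of control where 0% means no effect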)
How it was run: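 Antagonist-mode β-lactamase reporter screen run as a titration series. HEK293 PPARγ-UAS-bla cells are stimulated with rosiglitazone (50 nM final) for 16 h, then CCF4 is read at 460/530 nm. Data are scaled between DMSO and rosiglitazone and fitted to the Hill equation.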

[8] = biological target: Vitamin D3 receptor (Homo sapiens) (UniProt P11473); test: qHTS assay for small molecule antagonists of vitamin D receptor signaling (AID 588541);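 note: receptor activated by calcitriol during compound treatment; series mostly up to about 77 µM; % is set by controls: 0 for no effect and ±100 for the full control effect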
How it was run: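 Antagonist-mode beta-lactamase reporter assay: HEK293T VDR-UAS-bla cells were exposed to titrated compound alongside 1-alpha,25-dihydroxyvitamin D3 at 3 nM final for 16 h. Values were normalized to the 50 nM agonist control and DMSO basal, with IC50 and efficacy from Hill equation fits.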

[9] = biological target: Vitamin D3 receptor (Homo sapiens) (UniProt P11473); test: qHTS assay for small molecule agonists of vitamin D receptor signaling (AID 588543);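 note: 0% = DMSO basal and 100% = reference agonist control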
How it was run: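 Agonist-mode beta-lactamase reporter: HEK293T VDR-UAS-bla cells in charcoal-stripped 2% FBS, compound series 16 h 37 C, CCF4 2 h RT. EC50 from Hill fit, scaled against DMSO and 50 nM calcitriol control.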

[10] = biological target: Androgen receptor (Homo sapiens) (UniProt P10275); test: qHTS assay for small molecule agonists of androgen receptor signaling (AID 588515; active = well fitted curve in the direction sought with a large enough effect in the signal ratio, with a control signal flat; the % refers to the signal ratio; note: % is set by controls: 0 for no effect and ±100 for the full control effect); details: AR-UAS-bla HEK293, beta-lactamase ratio, agonist 16 h; stronger effect = higher value
How it was run: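 Stimulation of an AR-responsive β-lactamase reporter in GripTite HEK293 cells was measured after 16 h compound exposure at 37 °C, via CCF4 fluorescence after 2 h RT. EC50 from Hill fits, normalized to R1881 at 30 nM.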

[11] = biological target: Androgen receptor (Homo sapiens) (UniProt P10275); test: qHTS assay for small molecule antagonists of androgen receptor signaling (AID 588516; active = well fitted curve in the direction sought with a large enough effect in the signal ratio, with a control signal flat, not every such curve was filed as active; the % refers to the signal ratio; note: % is set by controls: 0 for no effect and ±100 for the full control effect)
How it was run: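 Antagonist mode: inhibition of R1881-stimulated (10 nM final) bla reporter in GeneBLAzer AR HEK 293 cells, 16 h at 37C, compounds titrated. IC50 and efficacy from Hill-equation fits of 405/460–530 nm FRET ratios.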

[12] = biological target: Ubiquitin carboxyl-terminal hydrolase 1 (Homo sapiens) (UniProt O94782); test: Inhibitors of USP1/UAF1: Pilot qHTS (AID 504865; active = well fitted inhibition curve with a large enough effect;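 note: rhodamine fluorescence freed from ubiquitin-rhodamine substrate followed over time; top concentration of the series differs between compounds; % is set by controls: 0 for no effect and ±100 for the full control effect; nearly all actives have a fitted effect of over 35% in size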)
How it was run: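 Deubiquitinase activity followed as kinetic rhodamine fluorescence release from 150 nM Ub-Rho. 1 nM USP1/UAF1 with compound, after 15 min room-temperature preincubation, in HEPES pH 7.8 buffer containing TCEP, EDTA, BSA and Tween-20.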

[13] = biological target: DNA dC->dU-editing enzyme APOBEC-3G (Homo sapiens) (UniProt Q9HC16); test: qHTS for inhibitors of Vif-A3G interactions: Validation (AID 588379; active = well fitted inhibition curve with a large enough effect; note: 0% is about no effect)
How it was run: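 Yellow fluorescence (Ex 488, Em 500-530) of Vif-coexpressing HeLa A3G-eYFP cells, scanned by Acumen cytometer, reports blocked A3G degradation. Cells plated at 700/well overnight at 37 deg C before compound addition, then a further overnight compound incubation at 37 deg C.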

[14] = biological target: Estrogen receptor (Homo sapiens) (UniProt P03372); test: qHTS assay for small molecule antagonists of estrogen receptor alpha signaling (AID 588513; active = well fitted curve in the direction sought with a large enough effect in the signal ratio, with a control signal flat, not every such curve was filed as active; the % refers to the signal ratio; note: % is set by controls: 0 for no effect and ±100 for the full control effect)
How it was run: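 Antagonist mode: inhibition of 0.5 nM 17-beta-estradiol-driven beta-lactamase reporter in HEK 293 ER-alpha-UAS-bla cells, 18 h at 37C, CCF4 readout after 2 h at RT. Normalised to estradiol and DMSO; titration fitted to Hill.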

[15] = biological target: Estrogen receptor (Homo sapiens) (UniProt P03372); test: qHTS assay for small molecule agonists of estrogen receptor alpha signaling (AID 588514);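 note: 0% = vehicle only and 100% = reference agonist; nearly all actives have a fitted effect of over 70% in size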
How it was run: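 Efficacy is expressed against 20 nM 17-beta-estradiol (100%) and DMSO basal (0%); EC50 from Hill equation. Assay: beta-lactamase reporter in ER-alpha-UAS-bla HEK 293 cells, 18 h compound incubation, CCF4 detection.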

Chain of Androgen receptor (Homo sapiens) (P10275 whole entry, looked up): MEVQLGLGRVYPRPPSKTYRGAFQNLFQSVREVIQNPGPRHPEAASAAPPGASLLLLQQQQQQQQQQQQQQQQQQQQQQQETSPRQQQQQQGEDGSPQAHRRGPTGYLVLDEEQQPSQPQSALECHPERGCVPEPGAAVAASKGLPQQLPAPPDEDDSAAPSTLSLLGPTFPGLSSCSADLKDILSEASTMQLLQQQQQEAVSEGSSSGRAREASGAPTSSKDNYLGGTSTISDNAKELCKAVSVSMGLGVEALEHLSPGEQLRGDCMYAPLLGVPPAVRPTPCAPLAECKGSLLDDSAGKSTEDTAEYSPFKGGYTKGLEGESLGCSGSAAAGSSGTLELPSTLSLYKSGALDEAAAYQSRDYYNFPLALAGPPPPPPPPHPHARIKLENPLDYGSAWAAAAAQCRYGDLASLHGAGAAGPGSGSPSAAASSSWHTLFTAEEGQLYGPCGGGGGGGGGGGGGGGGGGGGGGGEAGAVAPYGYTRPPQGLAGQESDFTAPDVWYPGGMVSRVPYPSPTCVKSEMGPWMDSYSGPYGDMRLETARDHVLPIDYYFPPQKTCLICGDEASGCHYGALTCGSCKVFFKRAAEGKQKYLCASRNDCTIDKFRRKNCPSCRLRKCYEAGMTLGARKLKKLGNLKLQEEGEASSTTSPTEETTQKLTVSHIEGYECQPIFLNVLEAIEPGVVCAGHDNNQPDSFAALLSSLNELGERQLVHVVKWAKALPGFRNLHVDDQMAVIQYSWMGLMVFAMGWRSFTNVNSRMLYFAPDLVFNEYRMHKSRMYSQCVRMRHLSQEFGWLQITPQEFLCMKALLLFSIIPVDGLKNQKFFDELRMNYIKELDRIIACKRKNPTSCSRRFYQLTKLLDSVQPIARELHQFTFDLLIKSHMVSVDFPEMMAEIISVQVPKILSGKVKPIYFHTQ
Chain of Vitamin D3 receptor (Homo sapiens) (P11473 whole entry, looked up): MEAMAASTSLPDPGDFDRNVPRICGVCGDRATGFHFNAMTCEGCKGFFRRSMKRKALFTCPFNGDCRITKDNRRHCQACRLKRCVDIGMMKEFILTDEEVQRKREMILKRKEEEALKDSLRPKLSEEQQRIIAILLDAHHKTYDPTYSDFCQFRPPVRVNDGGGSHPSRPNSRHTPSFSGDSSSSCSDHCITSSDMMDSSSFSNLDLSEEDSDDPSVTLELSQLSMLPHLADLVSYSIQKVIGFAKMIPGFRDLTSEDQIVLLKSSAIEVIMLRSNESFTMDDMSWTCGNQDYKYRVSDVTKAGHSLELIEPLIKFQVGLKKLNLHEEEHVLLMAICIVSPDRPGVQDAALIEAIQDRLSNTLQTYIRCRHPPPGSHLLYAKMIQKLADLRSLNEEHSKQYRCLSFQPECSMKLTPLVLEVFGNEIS
Chain of Peroxisome proliferator-activated receptor gamma (Homo sapiens) (P37231 whole entry, looked up): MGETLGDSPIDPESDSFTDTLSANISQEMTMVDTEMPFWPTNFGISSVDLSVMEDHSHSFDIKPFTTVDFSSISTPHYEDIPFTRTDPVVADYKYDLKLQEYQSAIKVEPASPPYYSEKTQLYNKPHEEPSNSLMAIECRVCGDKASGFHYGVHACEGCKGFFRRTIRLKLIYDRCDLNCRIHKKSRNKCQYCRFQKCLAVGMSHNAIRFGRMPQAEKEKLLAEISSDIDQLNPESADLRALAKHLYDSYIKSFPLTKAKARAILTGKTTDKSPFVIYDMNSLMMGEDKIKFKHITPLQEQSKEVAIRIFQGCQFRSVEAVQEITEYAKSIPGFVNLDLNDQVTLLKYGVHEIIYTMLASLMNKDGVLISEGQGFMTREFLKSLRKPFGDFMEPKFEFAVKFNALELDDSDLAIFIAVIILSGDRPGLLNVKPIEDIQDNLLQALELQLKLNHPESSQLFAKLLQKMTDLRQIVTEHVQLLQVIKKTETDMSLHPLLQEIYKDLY
Chain of Bile acid receptor (Homo sapiens) (Q96RI1 whole entry, looked up): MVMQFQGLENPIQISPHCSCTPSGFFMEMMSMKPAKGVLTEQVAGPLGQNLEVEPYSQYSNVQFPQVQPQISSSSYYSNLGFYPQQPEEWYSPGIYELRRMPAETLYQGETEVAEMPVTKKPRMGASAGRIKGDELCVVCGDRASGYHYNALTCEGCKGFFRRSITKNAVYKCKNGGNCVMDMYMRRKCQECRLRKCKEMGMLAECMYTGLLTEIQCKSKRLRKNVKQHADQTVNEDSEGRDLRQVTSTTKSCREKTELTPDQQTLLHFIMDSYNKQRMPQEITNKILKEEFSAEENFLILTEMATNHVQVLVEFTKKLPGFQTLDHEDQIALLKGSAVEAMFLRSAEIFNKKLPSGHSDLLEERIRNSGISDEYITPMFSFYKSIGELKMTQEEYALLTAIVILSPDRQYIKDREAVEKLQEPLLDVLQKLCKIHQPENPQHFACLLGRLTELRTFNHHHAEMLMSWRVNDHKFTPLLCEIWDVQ
Chain of DNA dC->dU-editing enzyme APOBEC-3G (Homo sapiens) (Q9HC16 whole entry, looked up): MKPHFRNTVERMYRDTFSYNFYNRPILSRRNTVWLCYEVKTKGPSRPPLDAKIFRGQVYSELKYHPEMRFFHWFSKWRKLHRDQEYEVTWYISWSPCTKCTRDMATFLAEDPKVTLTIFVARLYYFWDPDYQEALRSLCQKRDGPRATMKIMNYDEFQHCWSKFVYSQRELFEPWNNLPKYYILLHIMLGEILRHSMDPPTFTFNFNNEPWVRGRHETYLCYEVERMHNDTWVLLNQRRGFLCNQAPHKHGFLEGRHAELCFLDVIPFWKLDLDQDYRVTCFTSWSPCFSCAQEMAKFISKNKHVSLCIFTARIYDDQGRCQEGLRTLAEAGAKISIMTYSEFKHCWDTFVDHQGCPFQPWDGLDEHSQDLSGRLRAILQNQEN
Chain of Ubiquitin carboxyl-terminal hydrolase 1 (Homo sapiens) (O94782 whole entry, looked up): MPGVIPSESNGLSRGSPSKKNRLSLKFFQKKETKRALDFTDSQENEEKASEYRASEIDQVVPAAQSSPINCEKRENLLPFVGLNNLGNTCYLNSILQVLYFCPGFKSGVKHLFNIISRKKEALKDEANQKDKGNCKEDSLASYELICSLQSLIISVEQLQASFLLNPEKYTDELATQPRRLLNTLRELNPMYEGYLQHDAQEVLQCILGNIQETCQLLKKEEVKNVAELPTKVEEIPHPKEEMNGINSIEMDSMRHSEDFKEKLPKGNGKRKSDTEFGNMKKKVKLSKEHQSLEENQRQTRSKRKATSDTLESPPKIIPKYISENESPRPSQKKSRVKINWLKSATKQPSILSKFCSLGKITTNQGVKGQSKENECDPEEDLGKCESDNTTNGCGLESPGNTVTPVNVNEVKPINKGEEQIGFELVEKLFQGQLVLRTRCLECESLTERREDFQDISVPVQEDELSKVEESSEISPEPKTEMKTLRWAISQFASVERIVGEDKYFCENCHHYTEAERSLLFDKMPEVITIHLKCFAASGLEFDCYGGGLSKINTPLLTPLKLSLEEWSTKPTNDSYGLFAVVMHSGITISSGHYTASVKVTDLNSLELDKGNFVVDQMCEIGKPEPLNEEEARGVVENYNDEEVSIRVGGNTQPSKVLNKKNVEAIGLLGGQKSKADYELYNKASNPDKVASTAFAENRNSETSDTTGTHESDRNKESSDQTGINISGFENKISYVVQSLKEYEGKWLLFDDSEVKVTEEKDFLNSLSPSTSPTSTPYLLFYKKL
Chain of Peroxisome proliferator-activated receptor delta (Homo sapiens) (Q03181 whole entry, looked up): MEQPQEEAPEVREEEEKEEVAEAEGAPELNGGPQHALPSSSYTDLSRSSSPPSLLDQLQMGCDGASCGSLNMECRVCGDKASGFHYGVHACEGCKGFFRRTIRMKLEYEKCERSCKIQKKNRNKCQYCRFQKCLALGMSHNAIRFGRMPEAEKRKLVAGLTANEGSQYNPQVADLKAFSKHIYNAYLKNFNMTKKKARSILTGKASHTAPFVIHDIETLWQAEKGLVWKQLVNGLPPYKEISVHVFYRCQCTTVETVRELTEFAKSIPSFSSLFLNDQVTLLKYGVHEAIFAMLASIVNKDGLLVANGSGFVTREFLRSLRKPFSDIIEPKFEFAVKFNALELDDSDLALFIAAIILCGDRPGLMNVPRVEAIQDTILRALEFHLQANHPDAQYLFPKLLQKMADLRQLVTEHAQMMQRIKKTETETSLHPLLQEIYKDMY
Chain of Estrogen receptor (Homo sapiens) (P03372 whole entry, looked up): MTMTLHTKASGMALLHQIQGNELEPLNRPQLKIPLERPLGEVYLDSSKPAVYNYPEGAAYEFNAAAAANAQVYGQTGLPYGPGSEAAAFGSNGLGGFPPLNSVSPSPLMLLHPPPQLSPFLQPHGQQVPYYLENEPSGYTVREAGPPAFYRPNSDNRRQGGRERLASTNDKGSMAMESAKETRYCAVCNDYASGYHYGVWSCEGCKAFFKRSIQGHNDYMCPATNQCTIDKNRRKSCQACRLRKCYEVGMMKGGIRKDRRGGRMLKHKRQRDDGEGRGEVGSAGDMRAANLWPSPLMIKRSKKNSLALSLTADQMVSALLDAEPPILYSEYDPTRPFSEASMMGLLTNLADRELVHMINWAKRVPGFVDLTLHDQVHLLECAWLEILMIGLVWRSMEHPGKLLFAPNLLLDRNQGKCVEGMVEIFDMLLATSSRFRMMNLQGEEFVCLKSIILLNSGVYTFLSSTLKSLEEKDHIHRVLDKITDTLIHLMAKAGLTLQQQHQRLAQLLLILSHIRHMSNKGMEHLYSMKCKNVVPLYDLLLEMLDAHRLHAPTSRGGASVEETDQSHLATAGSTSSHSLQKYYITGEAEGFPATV

CC(C)(C)c1ccc(O)c(O)c1
-11.7% and -3.04%: max response [4]
inactive: outcome [1] | activation [2] 27.4% and -11.3% | outcome [3] | outcome [5] | outcome [6] | outcome [7] | outcome [8] | outcome [9]

CCCCCCCCCCCC[N+](C)(C)Cc1ccccc1
29.6%: max response [4]
inactive: activation [10] -8.21% | outcome [11] | outcome [1] | activation [2] 1.25% | outcome [3] | outcome [5] | outcome [6] | outcome [7] | outcome [8] | outcome [9]

Oc1ccccc1
-6.84% and 11%: max response [4]
inactive: outcome [1] | outcome [5] | outcome [6]

Cc1ccc(O)cc1
inactive: Potency [12] | outcome [1] | activation [2] -6.73% | outcome [5] | outcome [6] | outcome [7] | outcome [8] | outcome [9]
-30.2%: max response [4]

OCCOCCN1CCN(C(c2ccccc2)c2ccc(Cl)cc2)CC1 (centres undefined)
inactive: outcome [6] | outcome [7] | outcome [8] | outcome [9]

O=C(NO)c1ccccc1
inactive: outcome [1] | activation [2] -5.9% | outcome [3] | outcome [8] | outcome [9]

COc1cc(C=O)ccc1O
-8.31% and -9.26%: max response [4]
inactive: Potency [12] | outcome [13] | outcome [14] | outcome [15] | outcome [11] | outcome [1] | outcome [5] | outcome [6] | outcome [7] | outcome [8] | outcome [9]

CN1C(=O)c2ccccc2C1=O
-32.8%: max response [4]
inactive: activation [2] -9.8% | outcome [3] | outcome [5] | outcome [6] | outcome [7] | outcome [8] | outcome [9]

CCCCCCCCCCCCCCCC[n+]1ccccc1
inactive: activation [2] 4.95% | outcome [5] | outcome [6] | outcome [9]
21.5%: max response [4]

Nc1cccc2c(N)cccc12
inactive: outcome [15] | activation [10] -5.98% and -0.762% | outcome [1] | outcome [6] | outcome [7] | outcome [9]

Nc1ccc(O)cc1
inactive: outcome [14] | outcome [1] | activation [2] 1.91% | outcome [7] | outcome [9]

CC(=O)OC/C=C(C)/C=C/C=C(C)/C=C/C1=C(C)CCCC1(C)C
34.7%: max response [4]
inactive: Potency [12] | outcome [14] | outcome [15] | outcome [5] | outcome [6] | outcome [8] | outcome [9]

Nc1c[n+](N2CCOCC2)no1
inactive: Potency [12] | outcome [13]

C1=CC2C3C=CC(C3)C2C1 (centres undefined)
inactive: activation [2] -4.75% | outcome [6] | outcome [8] | outcome [9]

CC(C)(c1ccc(O)cc1)c1ccc(O)cc1
inactive: outcome [5]
-24.6%: max response [4]

Cc1cc(C(C)(C)C)c(O)c(C(C)(C)C)c1
13.8%: max response [4]
inactive: Potency [12] | outcome [1] | activation [2] -5.33% and 4.56% | outcome [3] | outcome [5] | outcome [6] | outcome [7]

O=C(c1ccccc1)c1ccccc1
inactive: activation [10] 19.2% and -0.683% | outcome [11] | outcome [1] | activation [2] -1.61% and 0.77% | outcome [3] | outcome [5] | outcome [8] | outcome [9]
3.99% and -25%: max response [4]

OCc1c[nH]c2ccccc12
inactive: Potency [12] | activation [10] -13.7% | outcome [11] | outcome [1] | outcome [6] | outcome [8] | outcome [9]

Cc1ncc(CO)c(CO)c1O
15.2%: max response [4]
inactive: Potency [12] | outcome [1] | outcome [5] | outcome [6] | outcome [7] | outcome [8] | outcome [9]

CCCCC(CC)COC(=O)c1ccccc1C(=O)O (centres undefined)
-31.8%: max response [4]
inactive: outcome [3] | outcome [5] | outcome [8] | outcome [9]

C[C@@H](C1=C(CCN(C)C)Cc2ccccc21)c1ccccn1
inactive: Potency [12] | outcome [13]

O=C(Oc1ccccc1)c1ccccc1O
inactive: outcome [15] | outcome [3] | outcome [6] | outcome [7]

CCCC(=O)c1cc(O)c(O)cc1O
14.6%: max response [4]
inactive: outcome [14] | outcome [15] | activation [10] -9.57% | outcome [1] | activation [2] 7.26% | outcome [5] | outcome [6] | outcome [7] | outcome [8] | outcome [9]

Brc1ccccc1-c1ccccc1
inactive: activation [2] 8.87% | outcome [8] | outcome [9]

O=C(Nc1ccc(Cl)cc1)Nc1ccc(Cl)c(Cl)c1
inactive: Potency [12] | outcome [15] | activation [2] 4.25%
